Experimental findings from PubChem BioAssay AID504546 (Broad Institute, 2011) are described below.

This assay is described as follows: ADP-Glo luciferase signal interference – biochemical, luminescence, cherry-picked samples, set 2, artefact control for CDK5 inhibitor project, dose response (AID 504546). Particulars: ADP-Glo detection reagent counter screen, 5 uM ADP; series mostly up to 30 µM. For orientation: In ADP-Glo the light output rises with the ADP produced.

Records with an inconclusive call do not appear. The source made the active and inactive calls.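 How the source made its calls: active means every repeat run fits a falling-signal curve with half-maximal potency within ten times top tested dose; inconclusive means runs disagree, or flat moderate drop, or poor fit; inactive means every run inactive, including signal moving upward.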

On to `OCCCNc1cc(-c2ccnc(Nc3cccc(Cl)c3)n2)ccn1`, for which the outcome was inactive.

As for `COc1ccc2oc(C(=O)NCCC(C)C)c(C)c2c1`, the call was inactive.

Turning to `CC(=O)[C@H]1CC[C@H]2[C@@H]3CC=C4C[C@@H](OS(=O)(=O)O)CC[C@]4(C)[C@H]3CC[C@]12C`, the compound was classed as inactive.

Take `CC(C)[C@H](CO)Nc1nc(Nc2ccc(Cl)c(C(=O)O)c2)c2ncn(C(C)C)c2n1`: the result was inactive.

With `Clc1cncc(Cl)c1N/N=C/c1ccncc1`, the compound was classed as inactive.

Regarding `O=C(O)c1ccc(N/N=C/c2ccc(C(F)(F)F)cc2)cc1`, the compound was classed as inactive.

As to `COc1ccc(Nc2nccc(-c3cccc(N)c3)n2)cc1`, the outcome was inactive.

On to `S=C(c1ccc(OCc2ccccc2)cc1)N1CCCC1`, for which the call was inactive.

On to `COc1ccc2nc3c(cc2c1)c(NC(=O)CC(C)C)nn3CC(C)C`, for which the call was inactive.

For the compound `ON=C1c2ccccc2-c2ccc(O)cc21`, the compound was called inactive.

For `O=c1c(O)c(-c2ccc(O)c(O)c2)oc2cc(O)ccc12`, the compound was classed as inactive.

As for `NC1=NC(=O)/C(=C/c2ccc(-c3ccc(S(N)(=O)=O)cc3)o2)S1`, the compound was classed as inactive.

For `Cc1ccc(C(=O)O/N=C(\N)c2ccccn2)cc1C`, the compound was classed as inactive.

`C=CC(=O)Nc1ccc(Nc2nc(NC3CCC(N(C)C)CC3)nc3c2ncn3C(C)C)cc1` (configuration not stated): the call was inactive.

Turning to `COc1ccc(Nc2nccc(-c3ccc(C#N)cc3)n2)cc1`, the compound was classed as inactive.

Take `CCC(C)Oc1cc(-c2ccnc(Nc3cccc(Cl)c3)n2)ccn1` (configuration not stated): the compound was classed as inactive.

As for `O=C(Nc1csc(Cc2c(Cl)cccc2Cl)n1)NN1CCOCC1`, the compound was called inactive.
